Source: PubChem BioAssay AID602281 (The Scripps Research Institute Molecular Screening Center, 2012)
About 2,900 (0.81%) of roughly 360,000 compounds were called active. The entries come from a sample that favours actives as a whole. A number with no mark means an inactive call.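 Rule for the calls: active = inhibition above the mean inhibition across every tested compound plus 3 SD (cut at about 22% in these data); inactive = the rest.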

biological target: Perilipin-5 (Homo sapiens) + 1-acylglycerol-3-phosphate O-acyltransferase ABHD5 (Homo sapiens) (UniProt Q00G26+Q8WTS1); assay: ABHD5-PLIN5 interaction inhibitors, primary screen, cell lysate, split luciferase complementation, luminescence (AID 602281);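 note: 0% = DMSO only wells and the 100% control is not disclosed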; details: Split G. princeps luciferase complementation, 4 h, at 4 µM, hits give high values
Sequence (Q00G26 whole entry, looked up): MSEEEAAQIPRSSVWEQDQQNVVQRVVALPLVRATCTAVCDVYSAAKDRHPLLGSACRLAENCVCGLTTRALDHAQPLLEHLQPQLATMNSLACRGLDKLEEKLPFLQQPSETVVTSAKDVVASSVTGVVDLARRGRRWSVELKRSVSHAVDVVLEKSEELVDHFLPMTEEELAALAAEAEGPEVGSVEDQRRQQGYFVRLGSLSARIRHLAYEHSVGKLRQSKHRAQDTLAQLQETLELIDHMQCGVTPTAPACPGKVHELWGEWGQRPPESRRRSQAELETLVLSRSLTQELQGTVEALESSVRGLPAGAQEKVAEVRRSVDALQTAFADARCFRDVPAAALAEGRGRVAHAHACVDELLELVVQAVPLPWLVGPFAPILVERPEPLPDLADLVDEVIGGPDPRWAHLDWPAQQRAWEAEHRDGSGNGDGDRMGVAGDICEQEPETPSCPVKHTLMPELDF
Sequence (Q8WTS1 whole entry, looked up): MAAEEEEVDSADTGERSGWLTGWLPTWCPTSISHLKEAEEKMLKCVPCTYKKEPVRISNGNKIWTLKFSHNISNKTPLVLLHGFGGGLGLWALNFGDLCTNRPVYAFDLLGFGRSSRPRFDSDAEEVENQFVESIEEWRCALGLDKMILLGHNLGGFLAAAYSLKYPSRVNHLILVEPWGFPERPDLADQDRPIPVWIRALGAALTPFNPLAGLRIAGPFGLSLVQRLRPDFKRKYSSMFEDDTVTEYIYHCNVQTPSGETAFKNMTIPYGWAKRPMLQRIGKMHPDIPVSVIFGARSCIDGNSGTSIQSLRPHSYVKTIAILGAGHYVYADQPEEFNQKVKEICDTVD

Structure (SMILES) | inhibition
O=C(NC1CCCCC1)C(c1cc2ccccc2o1)n1c(=O)c(-c2ccco2)nc2ccccc21 (stereo unspecified) | 78.2% (active)
Cc1cc2nc(-c3ccco3)c(Cc3cccc(F)c3)n2c(C)c1Br | 23.1% (active)
Cc1cc2c(c(=O)n1Cc1ccco1)C(c1ccccc1)C(C#N)=C(N)O2 (stereo unspecified) | 36.4% (active)
Cc1[nH]c2ccccc2c1C(=O)C(C)Sc1nnc(C2CC2)o1 (stereo unspecified) | -5.93%
CCCCN(C(C)=O)c1ccc2c(c1)C1CC2CCN1Cc1ccccc1 (stereo unspecified) | -6.18%
Cc1cc(C)n(CC(C)NCc2c(C(=O)N3CCOCC3)nc3c(C)cccn23)n1 (stereo unspecified) | 1.11%
C(=C\c1ccccc1)/CSc1nnc(-c2cccnc2)n1Cc1ccco1 | 7.27%
Cc1ccc(S(=O)(=O)N2CCC(C(=O)N[C@@H](C)C(=O)NCCc3ccccc3)CC2)cc1 | -6.43%
COc1cccc(C2CC(c3ccccc3)=NN2S(=O)(=O)c2ccccc2)c1OC (stereo unspecified) | -7.74%
O=[N+]([O-])c1c(NCCO)cc(Sc2nc3ccccc3s2)c2nonc12 | 42.8% (active)
CC1CCC(NS(=O)(=O)c2ccc3c(c2)CC(=O)N3)CC1 (stereo unspecified) | 2.49%
CCOC(=O)CCC(=O)OCC(=O)NC(C)C1CC2CCC1C2 (stereo unspecified) | -2.3%
C[C@H](NC(=O)c1[nH]cnc1C(=O)Nc1nccs1)c1ccccc1 | 1.59%
N#Cc1ccc(C(C(=O)NCc2ccccc2)n2c(=O)c(-c3ccco3)nc3ccccc32)cc1 (stereo unspecified) | 76.5% (active)
C#CCOCCOCCOCCNc1nc(N2CCOCC2)nc(N2CCN(C(=O)[C@H](Cc3ccc(O)cc3)n3cc(CCO)nn3)CC2)n1 | -5.39%
C/C(=N/N1CCN(Cc2cccc3ccccc23)CC1)c1cccnc1 | -14.4%
O=C(O)CC(SCC(=O)Nc1ccc(Br)cc1)C(=O)O (stereo unspecified) | 0.5%
CCCCCNC(=O)C(c1ccc(OC)cc1)n1c(=O)c(-c2ccccc2)nc2ccccc21 (stereo unspecified) | 1.61%
COc1ccc(OC)c(/C(C)=N\NC(=O)c2cc3cc(Cl)ccc3n2C)c1 | 5.51%
COc1ccc(S(=O)(=O)N2CCCCC2)cc1NC(=O)C1CC(=O)N(c2ccc3c(c2)OCCO3)C1 (stereo unspecified) | 12.7%
Cc1cc(C)cc(C(=O)NC(CC(N)=O)c2ccc(N3CCC(N4CCCCC4)CC3)c([N+](=O)[O-])c2)c1 (stereo unspecified) | -0.26%
O=C(COc1ccc(S(=O)(=O)N2CCCCC2)cc1)NCc1ccccn1 | -0.42%
CC1Cc2ccccc2N1CC(=O)Nc1ccc2c(c1)OC(F)(F)O2 (stereo unspecified) | -17.3%
Cc1ccc(CC(=O)N(C)CC(=O)N(CC(C)C)c2c(N)n(CC(C)C)c(=O)[nH]c2=O)cc1C | -2.36%
COC(C[C@@H](O)[C@H](C)[C@H](O)COCc1ccccc1)OC | -4.38%
CCN(CC)CCN(C(=O)c1ccc2c(c1)CCCC2)c1nc2c(OC)cccc2s1 | 25% (active)
